Source: PubChem
The list is not random: actives were taken first. Their share in the collection is about 7%.
PLK1 PBD inh: blocks phosphopeptide binding to human PLK1 polo-box domain; Plk1 PBD binding of FITC phosphopeptide, fluorescence polarization; Potency, µM, for the others: max response, negative = inhibition, actives largely listed as inhibitors; 2.8% of 360,000 active; AID 720504; note: potency is the fitted concentration of half-maximal effect; series mostly up to about 57 µM; % is set by controls: 0 for no effect and ±100 for the full control effect; nearly all actives have a fitted effect of over 65% in size
KAT2A inh: blocks human GCN5L2 histone acetyltransferase. Q92830. GCN5L2 HAT assay, ThioGlo1 CoA-SH fluorescence. Potency, µM (doses to about 58.9 µM), for the others: at the top dose activity change, negative = inhibition, actives largely listed as inhibitors. 0.21% of 390,000 active. AID 504327; note: potency is the fitted concentration of half-maximal effect; % is set by controls: 0 for no effect and ±100 for the full control effect
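ThioGlo1-coupled HAT assay: 20nM GCN5L2, 70uM acetyl-CoA, 75uM H3(1-25) peptide, pH 7.5. Fluorescence read at 340/540nm at start and after 20 min at room temperature.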
JMJD2A Tudor: blocks the human JMJD2A Tudor domain; 4.4% of 390,000 active; AID 504339; Potency, µM (series often up to 114 µM), for the others: top-dose activity change, negative = inhibition, most hits filed as inhibitors; AlphaScreen JMJD2A-Tudor / H3K4me3 peptide binding; note: potency is the fitted concentration of half-maximal effect; % is set by controls: 0 for no effect and ±100 for the full control effect; nearly all actives have a fitted effect of over 50% in size
HP1b binding inh: HP1-beta chromodomain-methylated histone interaction inhibition; P83916; AlphaScreen HP1-beta / biotin-H3K9me3 peptide binding; Potency, µM (series often up to 114 µM), for the others: top-dose activity change, negative = inhibition, actives largely listed as inhibitors; 0.56% of 390,000 active; AID 540317; note: potency is the fitted concentration of half-maximal effect; nearly all actives have a fitted effect of over 70% in size
Target sequence (P83916 whole entry, looked up): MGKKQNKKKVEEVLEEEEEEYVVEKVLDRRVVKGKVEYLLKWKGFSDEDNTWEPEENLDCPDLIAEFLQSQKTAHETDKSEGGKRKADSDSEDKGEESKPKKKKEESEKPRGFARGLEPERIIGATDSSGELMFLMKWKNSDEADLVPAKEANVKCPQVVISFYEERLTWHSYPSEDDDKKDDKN
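AlphaScreen: HP1-beta (50 nM) preformed 30 min with biotin-H3(1-18)K9me3 peptide (50 nM) in PBS pH 7.4, 0.01% Tween-20. Compound added for 30 min at RT, then streptavidin donor/nickel chelate acceptor beads (10 ug/mL) for 30 min.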
PI5P4K alpha inh: inhibitors of human PI5P4K alpha | 1.2% of 330,000 active | max response, % | PI5P4Kalpha enzyme, ADP-Glo luminescence, 60 min; active compounds read low | P48426; active = max response of -50% or lower; inconclusive = between -30% and -50%; inactive = -30% or higher; note: value at the top dose of about 77 µM; % is set by controls: 0 for no effect and ±100 for the full control effect
Target sequence (P48426 whole entry, looked up): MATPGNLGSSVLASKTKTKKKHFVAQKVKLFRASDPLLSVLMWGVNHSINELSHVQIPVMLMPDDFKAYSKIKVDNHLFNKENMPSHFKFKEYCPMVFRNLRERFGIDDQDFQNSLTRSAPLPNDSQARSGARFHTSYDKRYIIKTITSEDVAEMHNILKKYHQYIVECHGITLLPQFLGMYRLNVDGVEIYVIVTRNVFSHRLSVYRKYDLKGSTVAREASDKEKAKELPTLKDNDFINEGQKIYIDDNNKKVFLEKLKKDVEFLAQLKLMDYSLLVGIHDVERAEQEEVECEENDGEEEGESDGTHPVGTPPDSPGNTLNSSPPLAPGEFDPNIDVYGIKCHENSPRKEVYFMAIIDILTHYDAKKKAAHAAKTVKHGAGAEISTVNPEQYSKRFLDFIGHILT
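Quantitative HTS of the MLSMR library against PI5P4Kalpha with substrate. ATP added last at 5 microM final; room temperature, 60 minutes. Remaining ATP depleted, ADP converted and read as luminescence.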
BAZ2B inh: blocks human BAZ2B; Q9UIF8; AlphaScreen BAZ2B-H3K14Ac peptide displacement; Potency, µM (series often up to 114 µM), for inactives: at the highest dose activity change, negative = inhibition, actives largely listed as inhibitors; 4.4% of 360,000 active; note: potency is the fitted concentration of half-maximal effect; % is set by controls: 0 for no effect and ±100 for the full control effect; nearly all actives have a fitted effect of over 60% in size
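AlphaScreen displacement of biotin-H3(5-23)K14Ac peptide (50 nM final) from BAZ2B (50 nM final) in PBS pH 7.4, 0.01% Tween-20; complex preformed 30 min RT, then compounds (top 110 uM) 30 min RT, beads 20 min dark.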
* = called active by the depositor; [ ] = dose if it differs, or a comment. Unless noted, calls come from the whole dose curve; as a rule, active = well fitted curve in the direction sought with a large enough effect; inconclusive = small, poorly fitted or top-dose-only effect, or another doubt; inactive = no such curve, though single readings can be large; an effect the other way counts as inactive or inconclusive.

`Cc1ccc(CNS(=O)(=O)c2c(C)[nH]c(C)c2C(=O)N2CCCCC2)o1` gave PLK1 PBD inh -11%, KAT2A inh -5%, JMJD2A Tudor -21%, HP1b binding inh 47%, PI5P4K alpha inh 5 and BAZ2B inh -28%.
For Cc1ccc(OCCCC(=O)NCc2ccco2)c(C)c1 the results were KAT2A inh 1% and BAZ2B inh inconclusive.
COc1ccc(N=c2cc(-c3ccc(OC)cc3)oc3ccccc23)cc1 was read as PLK1 PBD inh -3%, KAT2A inh -5%, JMJD2A Tudor 40µM*, HP1b binding inh -63%, PI5P4K alpha inh 7 and BAZ2B inh 28µM*.
For N#Cc1ccccc1OCCCN1CCC(Cc2ccccc2)CC1 the results were PLK1 PBD inh 1%, KAT2A inh -20%, JMJD2A Tudor 4.5µM*, HP1b binding inh inconclusive, PI5P4K alpha inh -4 and BAZ2B inh inconclusive.
Screening NN1C(=O)c2cccc3c(C(=O)O)ccc(c23)C1=O returned PLK1 PBD inh -12%, KAT2A inh -8%, JMJD2A Tudor -16%, HP1b binding inh 18%, PI5P4K alpha inh -64* and BAZ2B inh -8%.
For COc1ccc(C(=O)N2c3ccccc3CC2C)cc1OC (stereo unspecified) the results were PLK1 PBD inh 27µM*, JMJD2A Tudor -11%[11.4 µM], HP1b binding inh -15%, PI5P4K alpha inh 3 and BAZ2B inh -22%.
For O=C(O)c1ccc(-n2c(-c3ccc(Br)cc3)n[nH]c2=S)cc1 the results were PLK1 PBD inh -2%, KAT2A inh -3%, JMJD2A Tudor 7.1µM*, HP1b binding inh 32%, PI5P4K alpha inh -1 and BAZ2B inh -25%.
CCOC(=O)N1CCC(NC(=O)c2ccc3c(c2)N(Cc2ccccc2)C(=O)c2ccccc2S3(=O)=O)CC1 was read as KAT2A inh -1%, JMJD2A Tudor -21%, HP1b binding inh 24% and BAZ2B inh -12%.
For CCCn1c(-c2ccc(F)cc2)n[nH]c1=S the results were PLK1 PBD inh -6%, KAT2A inh -4%, JMJD2A Tudor 5.6µM*, HP1b binding inh 15% and BAZ2B inh 17%.
For Cc1cc2cc(CNC(=O)c3cccs3)ccc2n1C the results were PLK1 PBD inh 27µM*, KAT2A inh -7%, JMJD2A Tudor inconclusive, HP1b binding inh -15%, PI5P4K alpha inh -7 and BAZ2B inh 50µM*.
For CN(C)c1ccc(-c2cc(-n3ccnc3)ncn2)cc1 the results were KAT2A inh -16%.
For c1ccc(Nc2nc(NCC3CCCO3)c3ccccc3n2)cc1 (stereo unspecified) the results were PLK1 PBD inh -17%, KAT2A inh -15%, JMJD2A Tudor -25%, HP1b binding inh 33%, PI5P4K alpha inh inconclusive and BAZ2B inh -39%.
Screening CCCc1ccc(-c2cc(N)n[nH]2)cc1 returned PLK1 PBD inh -6%, KAT2A inh -2%, JMJD2A Tudor -27%, HP1b binding inh 9%, PI5P4K alpha inh -4 and BAZ2B inh 79µM*.
Screening CCCN1C(=O)/C(=C/c2c(N3CCNC(=O)C3CC(=O)OCC)nc3c(C)cccn3c2=O)SC1=S (stereo unspecified) returned PLK1 PBD inh 38%, KAT2A inh -7%, JMJD2A Tudor -23%, HP1b binding inh -15%, PI5P4K alpha inh -7 and BAZ2B inh inconclusive.
For COc1ccc(S(=O)(=O)N2CCN(CC(=O)Nc3c(C)n[nH]c3C)CC2)cc1OC the results were PLK1 PBD inh 9%, KAT2A inh -7%, JMJD2A Tudor 0.89µM*, HP1b binding inh inconclusive and PI5P4K alpha inh 6.
For NC(N)=NCCC[C@H](NC(=O)CNC(=O)c1ccccc1)C(=O)Nc1cc(C(F)(F)F)ccc1Cl the results were JMJD2A Tudor -30%.
`O=[N+]([O-])c1cc(C(F)(F)F)ccc1NCCc1c[nH]c2ccc(O)cc12` gave PLK1 PBD inh -8%, KAT2A inh -19%, JMJD2A Tudor 22µM*, HP1b binding inh inconclusive and BAZ2B inh 40µM*.
C=CCN1CC(O)=C(c2ccccc2)C1=N was read as PLK1 PBD inh -3%, KAT2A inh -16%, JMJD2A Tudor -5%, HP1b binding inh 35% and BAZ2B inh -19%.
Screening CC1=C(C(=O)Nc2ccccc2)C(c2ccc(Br)cc2)n2nc(CCCO)nc2N1 (stereo unspecified) returned KAT2A inh 0%, JMJD2A Tudor 9%, HP1b binding inh 31% and BAZ2B inh 4%.
For Cn1c(C2CCCN2C(=O)OC(C)(C)C)n[nH]c1=S (stereo unspecified) the results were PLK1 PBD inh -10%, KAT2A inh -7%, JMJD2A Tudor 45µM*, HP1b binding inh 7%, PI5P4K alpha inh -6 and BAZ2B inh -7%.
For Nc1cccc2c(O)cc(S(=O)(=O)O)cc12 the results were PLK1 PBD inh 13µM*, JMJD2A Tudor 10µM*, HP1b binding inh 10µM* and PI5P4K alpha inh -88*.
Screening CCn1ccnc1CN(C)Cc1cn(-c2cccc(C)c2)nc1-c1cccc(F)c1 returned PLK1 PBD inh -15%, KAT2A inh -4%, JMJD2A Tudor 50µM*, HP1b binding inh inconclusive, PI5P4K alpha inh 13 and BAZ2B inh 35µM*.
Screening Cc1cc2n(n1)SC(Nc1ccccc1)N2 (stereo unspecified) returned PLK1 PBD inh -3%, KAT2A inh -3%, JMJD2A Tudor 7.9µM*, HP1b binding inh inconclusive, PI5P4K alpha inh -3 and BAZ2B inh -33%.
For CCOC(=O)c1c(-c2ccc(OC)cc2)csc1NC(=O)CCN1CCOCC1 the results were PLK1 PBD inh -17%, KAT2A inh -3%, JMJD2A Tudor 20µM*, HP1b binding inh inconclusive, PI5P4K alpha inh -4 and BAZ2B inh 22µM*.
`CCCCC(=O)c1ccc(O)cc1` gave PLK1 PBD inh -3%, KAT2A inh -5%, JMJD2A Tudor -11%, HP1b binding inh 30% and BAZ2B inh -4%.
For Nc1ccc(N2CCCCC2)c(Cl)c1 the results were PLK1 PBD inh -15%, KAT2A inh inconclusive, JMJD2A Tudor -34%, HP1b binding inh -32%, PI5P4K alpha inh -1 and BAZ2B inh -26%.
Screening COc1cc(CNCc2cccc3ccccc23)cc(OC)c1 returned PLK1 PBD inh 1%, KAT2A inh -2%, JMJD2A Tudor 25µM*, HP1b binding inh 11%, PI5P4K alpha inh -8 and BAZ2B inh 50µM*.
